Out of some 370,000 compounds screened, about 3,700 (1%) were called active. This is one part of a sample in which actives are shown more often than they occur.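 How the source made its calls: active means activation above the mean over all tested compounds plus 3 SD (cut at about 0.9% in these data); inactive means the rest.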
Each compound was assayed on Nuclear hormone receptor DAF-12 (Strongyloides stercoralis) (assay: S. stercoralis DAF-12 nuclear receptor activators, primary screen, cell-based, luminescence, HEK293, GRIP1 co-expression, lit1-tk-luc (AID 652126;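 further: 0% = DMSO-only wells and 100% = 3 µM delta7-dafachronic acid wells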)). Settings: HEK293 ssDAF-12/GRIP1 lit1-tk-luc reporter, at 6.8 µM, active compounds read high, % of 3 µM dafachronic acid response.

Structure (SMILES)	activation
O=C(Nc1nc2ccc(Cl)cc2s1)c1cc(-c2ccc(Cl)cc2)nc2ccccc12	0.48% (inactive)
CSc1nc(C)nc(C2CC2)c1C#N	-1.49% (inactive)
CC(=O)NC(c1cccc(F)c1)c1nc(-c2cccc(F)c2)cs1 (stereo not drawn)	-0.87% (inactive)
Cc1ccc(SCCC(=O)NCc2ccccn2)cc1	-1.21% (inactive)
N[C@@H](Cc1ccccc1)C(=O)N1CCC[C@@H]1C(=O)N1CCC2CCN(S(=O)(=O)c3ccccc3)CC21 (stereo partly drawn)	-0.75% (inactive)
CC(=O)c1cc(C#N)c(SCC(=O)Nc2nccs2)nc1C	-0.91% (inactive)
CCOc1ccc(N2CC(C(=O)N/N=C/c3sccc3C)CC2=O)cc1 (stereo not drawn)	-1.57% (inactive)
Nc1nc(Nc2ccccc2F)nc(NC2CCCCC2)c1[N+](=O)[O-]	-0.48% (inactive)
O=C(NC1=NCCS1)c1ccc(Cl)s1	-1.02% (inactive)
Cc1c(C(C)c2ccccc2O)[nH]c2ccccc12 (stereo not drawn)	-0.11% (inactive)
Cc1ccc(CN2CCCCC(NC(=O)C3CCCCC3)C2=O)cc1 (stereo not drawn)	-0.73% (inactive)
C[C@H]1[C@H](NC(=O)c2cccc(N(C)C)c2)CC[C@@]23CCCN2C(=O)CCC[C@@H]13	-1.05% (inactive)
CCOC(=O)N1CCN(C(=O)C[C@@H]2C(=O)N(CCc3ccc(Cl)cc3)C3=CCCC[C@]32C(=O)OCC)CC1	-1.59% (inactive)
CC(c1ccc(N)cc1)c1cn(C)c2ccccc12 (stereo not drawn)	-1.36% (inactive)
COC(=O)C[C@@H]1CC[C@@H]2[C@H](COc3ccc(NC(=O)c4cccc(F)c4)cc3C(=O)N2C)O1	-1.32% (inactive)
Nc1ccc(C(=O)Nc2ccccc2N)cc1	1.55% (active)
COc1ccccc1OCc1nnc(SCC(N)=O)n1-c1ccccc1	-1.54% (inactive)
Cn1c(NC(=O)c2ccccc2)nc2ccccc21	1.7% (active)
O=C(C1CCN(S(=O)(=O)c2ccccc2)CC1)N1CCN(C2CCCCC2)CC1	-1.32% (inactive)
CCCOc1ccc(NC(=O)CC2C(=O)N(C)C(=S)N2Cc2ccc3c(c2)OCO3)cc1 (stereo not drawn)	-1.45% (inactive)
Cn1c(=O)c(Sc2ccc(Cl)cc2)c(O)c2ccccc21	0.04% (inactive)
COC(=O)C1=CO[C@@H](O[C@@H]2O[C@H](CO)[C@@H](O)[C@H](O)[C@H]2O)C2C1C[C@H](O)[C@@H]2C (stereo partly drawn)	-1.3% (inactive)

Structure (SMILES)	activation
COC(=O)[C@]1(C#N)CC(=O)N(CC2CCCCC2)[C@@H]1c1ccccc1	0.53% (inactive)
COc1cccc(NC(=O)Nc2ccc(F)cc2)c1	1.74% (active)
COc1ccc2c(c1)CN1CN(CCc3ccccc3)S(=O)(=O)CC21 (stereo not drawn)	-0.04% (inactive)
O=S(=O)(NC1CCCCC1)c1ccc(F)c2ccccc12	-1.61% (inactive)
O=C(CSc1nnc(-c2c[nH]c3ccccc23)o1)c1ccccc1	-0.81% (inactive)
COc1ccc(-c2cc(C(=O)NC(Cc3c[nH]c4ccccc34)C(=O)O)c(C)o2)cc1OC (stereo not drawn)	0.94% (active)
NC1=NN(c2cccc(C(=O)O)c2)C(=O)C1	0.3% (inactive)
CCCCN1CCN(C(=O)c2ccc3c(c2)NC(=O)C(C)(C)O3)CC1	-1.34% (inactive)
Nc1nc2c(Br)ccc(Br)c2cc1C(=O)NCCc1ccccc1	-1.14% (inactive)
O=C(CSc1nnc(-c2ccccn2)n1-c1ccccc1)Nc1ccc2cn[nH]c2c1	-0.07% (inactive)
CN(C)c1nc(N)nc(CSc2ccccn2)n1	-1.25% (inactive)
O=C(C1CCN(C2CCN(Cc3cccc4c3OCO4)CC2)CC1)N1CCOCC1	-0.29% (inactive)
CCCCCCCCNS(=O)(=O)/C=C/c1cc(C)ccc1CNC(=O)OC(C)(C)C	-2.15% (inactive)
COC(=O)c1cccc(Cn2ccc3ccc(-c4ccc5ccn(C(=O)c6ccccc6C)c5c4)cc32)c1	0.19% (inactive)
N#Cc1ccccc1OC[C@@H](O)CN1CCC(C(O)(c2ccccc2)c2ccccc2)CC1	-0.74% (inactive)
CC12CCC(C(=O)N3CCN(c4ncccn4)CC3)(c3nc4ccccc4nc31)C2(C)C (stereo not drawn)	-1.52% (inactive)
Cc1ccc(NC(=O)Cc2nc(COC(=O)C(C)NS(=O)(=O)c3ccc(C)cc3)cs2)cc1 (stereo not drawn)	0.98% (active)
COc1ccc(CN2C(=O)N3Cc4cc(OC)ccc4C3CS2(=O)=O)cc1 (stereo not drawn)	-1.71% (inactive)
O=C(CN1C(=O)NC2(CCCCC2)C1=O)NCCC1=CCCCC1	-1.49% (inactive)
CCOc1ccc(CCNC(=O)C2=C(C)C(=O)OC23CCC(C)CC3)cc1OCC (stereo not drawn)	-0.29% (inactive)
Cc1nc2ccc(C(=O)N3CCN(C(=O)C(C)(C)C)CC3)cc2n1C1CCCC1	-1.22% (inactive)
COc1ccc(NC(=O)C(c2ccncc2)n2c(=O)c(-c3cc4ccccc4[nH]3)nc3ccccc32)cc1 (stereo not drawn)	1.22% (active)

Structure (SMILES)	activation
Cn1ncc2c(NNC(=O)Cc3cccc4ccccc34)ncnc21	-1.61% (inactive)
O=S(=O)(Nc1ccc2nc(-c3ccco3)[nH]c2c1)c1ccccc1	-0.88% (inactive)
CC(C)C(=O)Nc1ccc2c(c1)oc1ccccc12	1.28% (active)
COc1ccc(CNC(=O)COc2ccccc2C(=O)c2cnn(-c3ccccc3)c2)cc1OC	-0.31% (inactive)
O=C(OC12CCCN(C1)/C(=C/c1cccnc1)C2)C1CCCC1 (stereo not drawn)	-1.43% (inactive)
C=CCn1c(SCC(N)=O)nnc1-c1ccccc1OC	-0.81% (inactive)
Cc1ccc2nc(-c3ccccc3)c(CC3CCCCC3)n2c1	1.3% (active)
O=S(=O)(c1ccccc1)N1CCC(c2nc3ccccc3o2)CC1	-1.57% (inactive)
NS(=O)(=O)c1ccccc1NC(=O)c1c(O)c2ccccc2[nH]c1=O	1.94% (active)
Nc1[nH]c(/C=C2/CCCCC2n2[nH]c(=O)n(-c3ccccc3)c2=O)c(Cc2ccccc2)[n+]1Cc1ccccc1 (stereo not drawn)	-1.51% (inactive)
Cc1ccc(-c2nc3ccccc3[nH]2)cc1N	2.5% (active)
COC(=O)[C@]12C[C@H](CC(=O)NCc3ccccc3)C(=O)N(CCC3=CCCCC3)C1=C[C@H](C(C)C)O[C@@H]2C1CC1	-1.77% (inactive)
CCOc1ccc(NC(=O)c2ccc(NC(=O)COC(=O)c3ccc(NC(=O)CC#N)cc3)cc2)cc1	0.93% (active)
Cc1cc(Br)cn2c(Cc3ccccc3C(F)(F)F)c(C3CCCCC3)nc12	-0.29% (inactive)
Cc1ccc(Cn2cc(CN3[C@@H](CC(C)C)COc4ccc(Cl)cc4S3(=O)=O)nn2)cc1	-1.11% (inactive)
CCC1C(=O)c2ccccc2N(C)C1=O (stereo not drawn)	-0.91% (inactive)
Fc1ccc2nc(-c3ccccc3)nc(SCc3nnc(-c4ccccc4)o3)c2c1	1.48% (active)
C=C1C(C(C)C)N(C)C2=NC(c3ccccc3)CC(=O)N12 (stereo not drawn)	-1.49% (inactive)
c1csc(-c2nnc(SCc3nc4ccccc4[nH]3)o2)c1	-0.86% (inactive)
COc1ccc(-n2c(SCC(=O)OC(C)C)nnc2-c2ccccn2)cc1	-1.58% (inactive)
O=C(CN1CCSCC1)N/N=C/c1ccc(Cl)cc1	1.53% (active)
COc1cccc(CNC(=O)CNS(=O)(=O)c2ccc3nc(C)sc3c2)c1OC	-1.81% (inactive)

Structure (SMILES)	activation
Cc1ccc(C)c(NC(=O)CCS(=O)(=O)c2ccccc2)c1	-0.72% (inactive)
CCN(CC)C(=O)CC[C@H]1CC[C@]2(CCCN(Cc3ccc(Cl)cc3)C2)O1	-0.21% (inactive)
Cc1ccc(S(=O)(=O)/N=C2\C=C(NS(=O)(=O)c3ccc(C)cc3)C(=O)c3ccccc32)cc1	-0.8% (inactive)
CN(C)S(=O)(=O)c1cccc(C(=O)N/N=C\c2ccco2)c1	-0.66% (inactive)
CCc1ccc(-c2nnn(Cc3nc4ccccc4s3)n2)cc1	-0.71% (inactive)
CC(C)(C)c1cnnn1-c1ccc([N+](=O)[O-])cc1	-1.44% (inactive)
CCOC(=O)[C@]12CCCC3=C1N(CCC3)C(=O)[C@@H](CC(=O)NCC13CC4CC(CC(C4)C1)C3)C2	-0.93% (inactive)
Cc1ccc(NC(=O)c2cc([N+](=O)[O-])ccc2Cl)c(O)c1	1.5% (active)
O=C(CNC1CCCCC1)NCC1(c2ccccc2)CCCC1	-1.46% (inactive)
Nn1c(SCC(=O)Nc2cccc3ccccc23)nnc1-c1cc(-c2ccc(F)cc2)n[nH]1	-1.45% (inactive)
O=C(OC12CCCN(C1)/C(=C/c1ccccc1)C2)c1ccco1 (stereo not drawn)	-0.69% (inactive)
O=C(CCCCCN1C(=O)C2C3C=CC(C3)C2C1=O)Nc1ccccn1 (stereo not drawn)	-1.93% (inactive)
O=C(c1cnn(-c2ccc(Cl)cc2)c1)c1ccccc1O	1.24% (active)
CCOC(=O)c1csc(NC(=O)C2CCCN(S(=O)(=O)c3ccc(Cl)s3)C2)n1 (stereo not drawn)	-2.1% (inactive)
COc1ccccc1Cc1c(-c2ccc(Cl)cc2)nc2c3ccccc3ccn12	0.62% (inactive)
O=C(Nc1ccn(Cc2ccccc2)n1)c1n[nH]c([N+](=O)[O-])c1Cl	1.07% (active)
OCCC1CN(Cc2cccn2-c2nccs2)CCN1CCc1ccccc1 (stereo not drawn)	1.5% (active)
Cc1ccc(S(=O)(=O)N2CCOCC2)cc1C(=O)OC1CCCCC1=O (stereo not drawn)	1.21% (active)
CCOC(=O)[C@]12CCCC3=C1N(CCC3)C(=O)[C@@H](CC(=O)NCc1cccs1)C2	-1.02% (inactive)
CC(=O)OC12CCCN(C1)/C(=C/c1ccncc1)C2 (stereo not drawn)	-1.9% (inactive)
C=CCN(C)CC#Cc1ccccc1	-0.95% (inactive)
COCCCNc1nc2ccccc2nc1NS(=O)(=O)c1ccc(F)cc1	-0.23% (inactive)

From PubChem BioAssay AID652126 (The Scripps Research Institute Molecular Screening Center, 2013)
